Experimental data taken from PubChem BioAssay (NCI).
This is part of a sample that, as a whole, favours compounds with a hit. Of some 83,000 tested, about 20% had one in any assay.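 Growth was measured after 48 h exposure to one concentration of compound in 96-well plates. Values under 10 count as active.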 A number with no mark means an inactive call. Activity calls are given as the source filed them.

System: HL-60(TB) leukemia
Test: NCI-60 one-dose screen, 48 h (100 = growth as untreated, 0 = no growth, -100 = all killed)
Conditions: 10 µM unless noted

Row | SMILES | growth
1 | CC(C)n1nc(C#Cc2cccc(NC(=O)c3cccc(C(F)(F)F)c3)c2)c2c(N)ncnc21 | -18.9% (active)
2 | CC1=C(C(=O)Nc2ccc(F)cc2)C(c2ccccc2)C2=C(CC(C)(C)CC2=O)N1 (stereo not given) | 76%
3 | CCOc1cccc(-c2nc(N)nc(Nc3ccccc3SSc3ccccc3Nc3nc(N)nc(-c4cccc(OCC)c4)n3)n2)c1 | 8.5% (active)
4 | Cc1ccc(S(=O)(=O)/C(=C\c2ccc(Cl)cc2)C(=O)c2ccccc2)cc1 | 97.1%
5 | CCCCCCCCNc1cccc2c1C(=O)c1ccccc1C2=O | 73%
6 | O=C(Nc1ccccc1)Nc1ccc(Nc2ncnc3sc4c(c23)CCCC4)cc1 | 97%
7 | c1ccc2c(-c3c[nH]c4ccccc34)c3c(cc2c1)[nH]c1ccccc13 | 51.5%
8 | COc1ccccc1Nc1nnc(COc2ccc(CNC(=O)CCCC/C=C/C(C)C)cc2OC)o1 | 81.1%
9 | CC(CN(C)C)Oc1ccccc1NC1=C(Cl)C(=O)C(Nc2ccccc2OC(C)CN(C)C)=C(Cl)C1=O (stereo not given) | -41.8% (active)
10 | O=[N+]([O-])c1cccc([I+]c2ccccc2)c1 | 37.9%
11 | COc1cc(C2CC(c3ccc(C)cc3)=NN2C(C)=O)ccc1Oc1ccnc2cc(Cl)ccc12 (stereo not given) | 100%
12 | O=S(=O)(O)CC(O)CN1CCN(CCO)CC1 (stereo not given) | 96%
13 | Cc1ccc(-c2nc([P+](c3ccccc3)(c3ccccc3)c3ccccc3)c(Nc3ccccc3)o2)cc1 | -48.4% (active)
14 | COc1ccc(C(=O)C2=CC(=O)C(=O)C2)cc1OC | 110%
15 | Cc1cc2c(cc1[N+](=O)[O-])NC(CNC(C)C)CC2 (stereo not given) | 90.9%
16 | COc1cccc2c1n([O-])c1cccc(OC)c1[n+]2=O | 10.3%
17 | Cn1ccnc1C(=O)/C=C/c1ccc(C(=O)Nc2c(F)c(F)c(F)c(F)c2F)cc1 | -22.4% (active)
18 | NC1=C(c2nn[nH]n2)C(c2ccccc2Cl)c2ccc3ccccc3c2O1 (stereo not given) | 54.3%
19 | CCCCCCSc1ncnc2nc[nH]c12 | 72.2%
20 | CNC(=O)c1c(I)c(NC(C)=O)c(I)c(C(=O)O)c1I | 122%

Row | SMILES | growth
21 | C=C(C)[C@@H]1CC[C@]2(C(=O)N3CCNCC3)CC[C@]3(C)[C@H](CC[C@@H]4[C@@]5(C)C/C(=C/c6ccncc6)C(=O)C(C)(C)[C@@H]5CC[C@]43C)[C@@H]12 | 99.7%
22 | C/C(=N\O)c1ccccn1 | 112%
23 | Cc1nc(C)c(-c2nn3c(-c4cccc(F)c4)nnc3s2)s1 | 107%
24 | CCCCCCCCCCCCC[N+](C)(C)Cc1ccccc1 | -56.7% (active)
25 | COC(=O)c1nc(-c2ccc(C)cc2)oc1S(=O)(=O)c1ccc(Cl)cc1 | 51.8%
26 | COC(=O)c1nc(-c2ccccc2)oc1S(=O)(=O)n1nc(-c2ccccc2)cc1N | 58.9%
27 | CCCCC1COc2cccc3c2N1C=C/C3=C\C(=O)N(C)c1cccc(Cl)c1 (stereo not given) | 98.7%
28 | O=[N+]([O-])c1ccc(O)cc1Br | 99.9%
29 | O=C1c2cc([N+](=O)[O-])ccc2-c2cc(Cl)c(NC(=O)C(F)(F)F)cc21 | 75.6%
30 | CCOC(=O)Oc1c(OC)cc(C(=O)c2ccc(OC)c(O)c2OC)cc1OC | -32.6% (active)
31 | N[C@@H]1CCC[C@H]1NCCCCN1C(=O)c2cccc3cccc(c23)C1=O | 91.1%
32 | NC(N)=NC(N)=Nc1ccccc1-c1ccccc1 | 108%
33 | CCCCCCCCC(=O)OCCCC(CCC(CCC1CCCO1)OC(=O)CCCCCCCC)OC(=O)CCCCCCCC (stereo not given) | 89%
34 | O=C(CCCSc1nc(-c2ccccc2)cc(-c2ccc(Cl)cc2)n1)NO | -15.8% (active)
35 | COc1cc(CCN=Cc2ccccc2O)c([N+](=O)[O-])cc1OC | 101%
36 | COc1cccc(CNC(=O)c2cccc(C3CC(=O)c4c(cc(OC)c(OC)c4OC)O3)c2)c1 (stereo not given) | 43.9%
37 | N[C@@H](CO)C(=O)O | 106%
38 | O=C(Nc1ccc(-n2ccc3c(NC(=O)c4ccccc4)ncnc32)cc1)c1cccc(C(F)(F)F)c1 | 43.9%
39 | Clc1ccc2c(NCCNc3nc(Cl)nc4ccccc34)ccnc2c1 | -67% (active)
40 | COc1ccc(/C=C2\CCCC3C2=Nc2ccccc2NC3c2ccc(OC)cc2)cc1 (stereo not given) | 78.2%
